Screens: PubChem BioAssay, several laboratories
A selection: hits, their analogues and other compounds. The true share with any hit is near 2.7%.
TRPM1 prom inh – MITF TRPM1 promoter inhibition in SK-MEL-5 cells; inhibition, % at 12.5 µM; 330,000 compounds, 0.83% hits; SK-MEL-5 TRPM1 promoter luciferase, 24 h; AID 488899;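 active means mean inhibition across replicates of 60% or more, whatever share of single replicates reaches that level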
HIF-2a inh – inhibitors of HIF-2a | 786-0 RCC cells HIF-2a reporter, luciferase luminescence, overnight | inhibition, % at 18.8 µM | 360,000 compounds, 0.72% hits;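 active means inhibition of the luminescence signal of 40% or more relative to plate controls, in a single-dose primary screen at 18.75 µM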
Shn3 3UTR inh – Schnurri-3 reporter inhibition in Clone20 osteoblasts; AID 588674; inhibition, % at 12.5 µM; Clone20 osteoblast Shn3 3'UTR firefly luciferase, 24 h; 360,000 compounds, 0.52% hits;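 active means mean inhibition of at least 75% with every replicate also reaching 75%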;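 further: 0% = median of neutral control wells and 100% = pilot-screen positive control compound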
Peg3 prom inh – Peg3 promoter activity inhibition. AID 588405. inhibition, % at 20 µM. 360,000 compounds, 1.7% hits. HeLa PEG-Prom luciferase reporter, luminescence, overnight;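 active means inhibition of at least 50% at 20 µM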
CF NFkB block – cystic fibrosis NF-kB activation inhibition; inhibition, % at 5 µM; 360,000 compounds, 0.86% hits; KKLEB NF-kB-GFP reporter, PAF-induced, GFP fluorescence overnight;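 active means at least 50% inhibition at 5 µM, scaled per plate between neutral and stimulator controls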;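 further: PAF is a Pseudomonas aeruginosa culture filtrate used as stimulus; plate controls were PAF-stimulated DMSO wells for no effect and unstimulated DMSO wells for full effect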
KKLEB cytotox – CF airway cell cytotoxicity counter-screen; KKLEB CF airway cells viability, ATPlite luminescence, overnight; hits give low values; cells stimulated with P. aeruginosa culture filtrate; activity change (cytotoxicity), % at 5 µM; 360,000 compounds, 0.36% hits;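 active means corrected activity change at or below -50% at 5 µM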
Mdm2-MdmX confirm – Mdm2/MdmX (human) interaction inhibition, confirmed | shares compounds with HIF-2a inh | SaOS-2 split-luciferase Mdm2/MdmX complementation, luminescence | AID 504601 | 740 compounds, 99% hits | inhibition, % at 8 µM;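 active means mean inhibition of the luminescence signal across two replicates at or above 26 percent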
HIF-2a conf – HIF-2a inhibition, single concentration confirmation | shares compounds with HIF-2a inh | 786-0 RCC cells, HIF-2a luciferase reporter luminescence, overnight | inhibition, % at 18.8 µM | 1,800 compounds, 56% hits | AID 651580;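 active means mean inhibition across four replicates of at least 40 percent at the single tested concentration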
HIF-1a cs – inhibits HIF-1a reporter, a counter-screen for HIF-2a inhibitors. inhibition, % at 18.8 µM. AID 651589. MiaPaCa-2 HIF-1a luciferase reporter, desferoxamine, overnight. shares compounds with HIF-2a inh. 1,800 compounds, 72% hits;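 active means mean inhibition of the reporter signal across four replicates at the single tested dose of 50% or more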
Starred values were filed as active, the others as inactive; ? = inconclusive; nt = no result given.

SMILES	TRPM1 prom inh	HIF-2a inh	Shn3 3UTR inh	Peg3 prom inh	CF NFkB block	KKLEB cytotox	Mdm2-MdmX confirm	HIF-2a conf	HIF-1a cs
O=C(CCS(=O)(=O)c1ccc(Br)s1)NCc1ccc2c(c1)OCO2	-14.9	8.8	11.8	11.1	3.8	0.7	nt	nt	nt
COc1cc(-c2cc(NC=O)c3ncc(-c4ccc(C(C)=O)cc4)n3c2)ccc1O	nt	-20.0	10.5	40.9	41.8	-29.2	nt	nt	nt
Cc1cc(NC(=O)c2ccc([N+](=O)[O-])o2)ccc1NC(=O)c1ccco1	76.6*	46.8*	-5.6	99.8*	72.7*	-16.0	nt	20.6	96.0*
C[C@H](CO)N1C[C@H](C)[C@@H](CN(C)Cc2ccc(C(=O)O)cc2)Oc2ncc(Br)cc2C1=O	nt	-0.1	14.7	20.8	-9.9	-1.8	nt	nt	nt
COc1ccc(C2CC(c3cccs3)=NN2C(=O)CCl)cc1OC (stereo unspecified)	83.2*	3.1	49.4	103.1*	36.1	-10.7	95.8*	nt	nt
O=C(Cn1ncc(Cl)c(Cl)c1=O)NCC1CCCCC1	91.9*	96.8*	74.6	107.6*	94.8*	-72.6*	nt	90.9*	104.9*
Cc1ccc(C(=O)NC(C#N)=C(Cl)Cl)cc1	nt	nt	nt	nt	nt	nt	103.2*	nt	nt
Cc1cc(NC(=O)c2ccccc2)c(Cl)cc1N	25.8	69.5*	12.1	-31.0	-7.6	5.2	nt	84.2*	58.8*
Cc1ccc(NC(=O)c2cc(N3C(=O)C=CC3=O)ccc2N2CCOCC2)cc1	79.5*	68.5*	42.0	108.0*	12.4	0.6	nt	68.5*	18.5
O=C1C=CC(=O)N1CCCCCCCCCCN1C(=O)C=CC1=O	91.4*	70.7*	93.2*	102.4*	73.9*	-25.0	nt	61.4*	80.4*
NC(c1ccccc1)c1csc(Nc2ccc(C(=O)c3ccccc3)cc2)n1 (stereo unspecified)	nt	-14.6	19.9	22.5	23.6	-14.3	nt	nt	nt
CC(C)(C)NC(=O)C(c1ccc(C(F)(F)F)cc1)n1c(=O)c(-c2ccco2)nc2ccccc21 (stereo unspecified)	nt	8.4	nt	nt	nt	nt	nt	nt	nt
Cc1cc(C(C)(C)CC(C)(C)C)ccc1OCCOCC[N+](C)(C)Cc1ccccc1	96.4*	-11.3	88.2*	102.2*	62.6*	-22.3	103.2*	nt	nt
CCOc1ccc(-c2cc(C(=O)N3CCN(C)CC3)c3ccccc3n2)cc1	-70.4	-197.4	-13.3	-167.1	13.4	-21.1	nt	nt	nt
CCOc1cccc2sc(N(CCN(C)C)C(=O)/C=C/c3cccs3)nc12	11.6	2.5	-42.3	37.7	43.6	-24.2	nt	nt	nt
CN(C)CCCNc1c2ccccc2nc2ccccc12	?	32.9	94.3*	102.0*	-25.1	-6.1	102.0*	nt	nt
Cc1cccc(NC2=C(NCCO)C(=O)c3ccccc3C2=O)c1	20.5	-54.1	15.2	-19.7	1.1	0.8	nt	nt	nt
CCOC(=O)c1c(C)[nH]c2cc(Br)c(O)cc12	-22.1	-14.7	-15.7	-190.6	-2.9	9.3	nt	nt	nt
COc1ccc2nc(-c3ccc(N)cc3)[nH]c2c1	32.2	69.6*	23.2	-116.8	-22.2	6.5	nt	79.9*	17.0
CCN(CC)CCNC(=O)C(Cl)=C1C(Cl)=C(Cl)C(Cl)=C1Cl	13.2	66.6*	32.0	97.4*	-17.9	4.0	nt	31.1	60.6*
O=C(NCCO)C(=O)Nc1cc2c3c(c1)CC(=O)N3CCC2	-6.8	6.7	4.4	20.3	-13.0	5.0	nt	nt	nt
Cc1nc(NC(=O)c2ccco2)sc1-c1csc(Nc2ccc(Cl)cc2Cl)n1	-14.6	-41.2	-17.0	-3.2	22.5	-6.7	nt	nt	nt
CC(=O)OCCCNc1cc(Sc2nc3ccccc3s2)c2nonc2c1[N+](=O)[O-]	22.3	32.1	101.2*	105.0*	2.1	2.5	103.2*	nt	nt
Cc1ccc(NC(=O)c2ccc([N+](=O)[O-])o2)cc1S(=O)(=O)N1CCOCC1	83.8*	55.1*	60.4	102.0*	56.3*	-4.7	nt	38.5	80.1*
CN1CCN(CC(=O)N2CCn3c4c(c5cc(C6CCCCC6)ccc53)CCCC42)CC1 (stereo unspecified)	64.6*	2.9	47.1	105.5*	21.7	-20.2	103.5*	nt	nt
SMILES	TRPM1 prom inh	HIF-2a inh	Shn3 3UTR inh	Peg3 prom inh	CF NFkB block	KKLEB cytotox	Mdm2-MdmX confirm	HIF-2a conf	HIF-1a cs
CC(C)(C)n1nnnc1C(c1cc2ccccc2o1)N1CCN(C(=O)OCc2ccccc2)CC1 (stereo unspecified)	nt	0.8	nt	nt	nt	nt	nt	nt	nt
CNC[C@H](Cc1ccccc1)NC[C@@H](Cc1cccc2ccccc12)NCCc1ccc(C)cc1	-5.7	22.4	5.9	96.6*	43.4	-50.2*	100.7*	nt	nt
O=C(Nc1ccc(N2CCOCC2)c(Cl)c1)c1ccc([N+](=O)[O-])o1	?	81.4*	81.4	105.9*	74.4*	-21.2	nt	29.3	77.1*
C[C@H]1COc2cc(N3CCC[C@H]3CO)ccc2S(=O)(=O)N1	nt	-1.0	nt	nt	nt	nt	nt	nt	nt
CCN(CC)CCN1C(=O)/C(=C\c2ccc(Cl)c([N+](=O)[O-])c2)SC1=Nc1ccc(OC)cc1	93.6*	96.4*	96.4*	101.7*	98.6*	-82.2*	nt	53.6*	104.1*
CN(C)CCNC(=O)c1cccc(-c2cc(NC=O)c3ncc(-c4cccc(C(F)(F)F)c4)n3c2)c1	nt	94.8*	26.5	98.4*	1.2	-9.5	nt	9.0	106.0*
CCc1cc2c(-c3ccccc3)cc(=O)oc2cc1OCC(C)=O	2.4	-8.9	2.4	11.0	4.5	-0.2	nt	nt	nt
CCn1c(C)nc2cc(-c3nc4n(n3)Cc3ccccc3-4)ccc21	97.5*	91.2*	97.3*	113.9*	-1.8	-87.7*	100.5*	nt	nt
Cc1ccc(NC(=O)CSc2ncnc3ccccc23)cc1S(=O)(=O)N1CCCCC1	16.7	21.4	10.8	12.1	41.3	1.4	nt	nt	nt
Cc1ccc(NC(=O)COC(=O)c2ccco2)cc1S(=O)(=O)N1CCCCC1	nt	0.3	-5.3	-1.7	-15.5	10.4	nt	nt	nt
Brc1ccccc1/C=N/N1CCCCC1	-4.3	45.1*	-16.5	-0.5	-19.3	11.7	nt	-18.7	-7.0
CC(C)N(c1ccccc1)c1ccc(NC(=O)CCl)cc1	49.6	82.1*	-5.0	90.9*	82.5*	-85.6*	102.2*	62.0*	99.8*
CC(C)(C)c1cc(C(c2cccnc2)N2CCN(CCO)CC2)cc(C(C)(C)C)c1O (stereo unspecified)	79.1*	88.9*	97.4*	104.4*	27.5	-6.9	103.2*	80.4*	74.5*
CCn1cnc2c(Nc3cc(F)cc(F)c3)nc(C#N)nc21	-75.3	-197.2	-2.5	-145.1	14.3	-18.4	nt	nt	nt
COc1ccc(Cc2nnc(NC(=O)C3CC(=O)N(c4ccccc4)C3)s2)cc1OC (stereo unspecified)	10.8	5.8	-6.7	-5.2	-2.7	-2.7	nt	nt	nt
COC(=O)c1ccc(C(=O)OC)c(-n2c(=O)c3ccccc3c3ccccc3c2=O)c1	40.7	45.4*	71.1	23.3	3.6	-18.1	nt	52.0*	-5.6
